# Results as given in article PMC7862700, “An all-to-all approach to the identification of sequence-specific readers for epigenetic DNA modifications on cytosine”.
# Tests used:
# Assay in all cases: DAPPL (digital affinity profiling via proximity ligation, sequencing); 10 mM Tris-HCl pH 7.5, 50 mM NaCl, 1 mM DTT, 4% glycerol, room temperature, 30 min; GST-TFs on glutathione beads, 16-mer random dsDNA library, 0.1% formaldehyde crosslink after washing; high values mean tight binding
# FEV = target: T1, FEV (Homo sapiens, UniProt Q99581 1-238); conditions: protein: recombinant; tags: N-terminal GST; dsDNA, one strand shown
# T1 sequence: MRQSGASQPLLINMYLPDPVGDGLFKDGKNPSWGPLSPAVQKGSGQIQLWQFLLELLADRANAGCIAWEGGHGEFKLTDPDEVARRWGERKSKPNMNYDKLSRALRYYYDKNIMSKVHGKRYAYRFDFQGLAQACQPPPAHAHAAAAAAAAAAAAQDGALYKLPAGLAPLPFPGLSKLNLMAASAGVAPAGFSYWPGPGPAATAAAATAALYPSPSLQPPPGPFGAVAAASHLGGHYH
# In short: (§1)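 Binding signal is defined as a hexamer's read frequency for one factor over its frequency for the tag-only sample. To obtain reads, GST-fused human transcription factors were expressed in yeast, captured on glutathione beads, barcoded with DNA and pooled with that sample. Pools met 200 nmole of a 16-mer random double-stranded DNA library in Tris/NaCl/DTT/glycerol buffer for 30 min at room temperature before washing, 0.1% formaldehyde crosslinking, proximity ligation (BsaI/T4 ligase, 1 h, 37 °C), PCR and Illumina NextSeq500 sequencing.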
# ETV5 = ETV5 (Homo sapiens, UniProt P41161 1-510); conditions: protein: recombinant; tags: N-terminal GST; dsDNA, one strand shown
# Sequence of ETV5 (P41161 whole entry): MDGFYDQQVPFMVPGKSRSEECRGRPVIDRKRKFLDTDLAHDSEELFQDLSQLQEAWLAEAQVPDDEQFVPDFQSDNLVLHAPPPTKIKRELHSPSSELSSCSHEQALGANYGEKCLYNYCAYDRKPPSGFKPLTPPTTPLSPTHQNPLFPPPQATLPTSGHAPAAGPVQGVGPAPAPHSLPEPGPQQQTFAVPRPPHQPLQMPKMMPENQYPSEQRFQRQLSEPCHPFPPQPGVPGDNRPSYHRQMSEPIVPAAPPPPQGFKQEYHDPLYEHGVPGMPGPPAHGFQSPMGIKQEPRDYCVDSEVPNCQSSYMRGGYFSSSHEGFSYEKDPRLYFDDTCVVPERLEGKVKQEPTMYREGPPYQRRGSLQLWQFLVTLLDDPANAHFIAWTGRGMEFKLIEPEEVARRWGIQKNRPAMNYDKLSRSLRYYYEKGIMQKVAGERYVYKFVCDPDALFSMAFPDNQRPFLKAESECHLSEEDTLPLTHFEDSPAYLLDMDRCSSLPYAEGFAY
# In short: as §1
# HSF1 = HSF1 (Homo sapiens, UniProt Q00613 1-529); conditions: protein: recombinant; tags: N-terminal GST; chain copies: 3; dsDNA, one strand shown
# Sequence of HSF1 (Q00613 whole entry): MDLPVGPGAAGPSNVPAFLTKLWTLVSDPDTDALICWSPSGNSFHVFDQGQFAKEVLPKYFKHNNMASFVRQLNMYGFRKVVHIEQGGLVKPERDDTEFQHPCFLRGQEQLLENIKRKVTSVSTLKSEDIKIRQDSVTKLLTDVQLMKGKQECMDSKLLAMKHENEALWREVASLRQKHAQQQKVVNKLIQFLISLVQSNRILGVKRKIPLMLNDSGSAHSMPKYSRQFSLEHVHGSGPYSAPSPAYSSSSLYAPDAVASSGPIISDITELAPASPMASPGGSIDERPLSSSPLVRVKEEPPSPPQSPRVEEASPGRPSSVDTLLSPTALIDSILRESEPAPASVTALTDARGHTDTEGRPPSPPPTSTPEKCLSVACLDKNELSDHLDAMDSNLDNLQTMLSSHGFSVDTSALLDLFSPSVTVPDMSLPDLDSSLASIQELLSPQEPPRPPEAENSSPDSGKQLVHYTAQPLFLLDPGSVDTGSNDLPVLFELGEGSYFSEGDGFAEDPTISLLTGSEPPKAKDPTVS
# In short: as §1
# SPIC = target: T2, SPIC (Homo sapiens, UniProt Q8N5J4 1-248); conditions: protein: recombinant; tags: N-terminal GST; dsDNA, one strand shown
# T2 sequence: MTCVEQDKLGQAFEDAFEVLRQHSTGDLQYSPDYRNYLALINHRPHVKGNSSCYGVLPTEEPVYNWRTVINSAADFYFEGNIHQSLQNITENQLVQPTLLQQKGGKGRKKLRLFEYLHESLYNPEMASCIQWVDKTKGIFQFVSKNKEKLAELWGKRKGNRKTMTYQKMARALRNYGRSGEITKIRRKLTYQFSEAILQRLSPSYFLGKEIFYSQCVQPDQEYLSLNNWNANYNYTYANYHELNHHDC
# In short: as §1
# ELF4 = ELF4 (Homo sapiens, UniProt Q99607 1-663); conditions: protein: recombinant; tags: N-terminal GST; dsDNA, one strand shown
# Sequence of ELF4 (Q99607 whole entry): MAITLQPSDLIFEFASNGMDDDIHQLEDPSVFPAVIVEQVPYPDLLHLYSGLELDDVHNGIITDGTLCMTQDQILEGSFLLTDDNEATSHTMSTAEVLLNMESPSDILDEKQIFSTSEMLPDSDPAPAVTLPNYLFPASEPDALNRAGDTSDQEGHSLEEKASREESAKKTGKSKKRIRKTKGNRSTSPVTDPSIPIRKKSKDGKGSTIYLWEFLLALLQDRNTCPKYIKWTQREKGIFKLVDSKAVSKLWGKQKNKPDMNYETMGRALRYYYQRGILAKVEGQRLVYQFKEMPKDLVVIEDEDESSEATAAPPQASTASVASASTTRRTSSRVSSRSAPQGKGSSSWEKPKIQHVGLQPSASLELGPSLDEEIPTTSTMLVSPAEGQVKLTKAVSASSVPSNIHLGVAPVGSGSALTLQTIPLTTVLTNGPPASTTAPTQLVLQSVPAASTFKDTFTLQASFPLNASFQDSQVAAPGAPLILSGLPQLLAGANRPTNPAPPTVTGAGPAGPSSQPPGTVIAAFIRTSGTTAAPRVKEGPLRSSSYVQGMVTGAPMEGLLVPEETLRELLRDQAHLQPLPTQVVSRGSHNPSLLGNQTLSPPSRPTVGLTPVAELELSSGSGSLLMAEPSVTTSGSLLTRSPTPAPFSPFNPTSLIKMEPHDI
# In short: as §1
# ELK4 = target: T3, ELK4 (Homo sapiens, UniProt P28324-2 1-405); conditions: protein: recombinant; tags: N-terminal GST; dsDNA, one strand shown
# T3 sequence: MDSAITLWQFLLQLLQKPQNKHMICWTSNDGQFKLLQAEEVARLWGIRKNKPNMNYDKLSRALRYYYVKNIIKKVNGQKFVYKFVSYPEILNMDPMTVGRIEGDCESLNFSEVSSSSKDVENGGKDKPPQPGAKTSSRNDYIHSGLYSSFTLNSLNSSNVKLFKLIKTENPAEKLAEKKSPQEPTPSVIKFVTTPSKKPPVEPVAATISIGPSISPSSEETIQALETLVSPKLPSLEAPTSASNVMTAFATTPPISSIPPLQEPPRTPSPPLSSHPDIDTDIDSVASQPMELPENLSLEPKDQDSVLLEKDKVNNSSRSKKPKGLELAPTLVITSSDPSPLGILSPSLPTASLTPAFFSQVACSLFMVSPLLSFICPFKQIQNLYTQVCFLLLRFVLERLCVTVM
# In short: as §1
# ETV2 = target: T4, ETV2 (Homo sapiens, UniProt O00321 1-342); conditions: protein: recombinant; tags: N-terminal GST; dsDNA, one strand shown
# T4 sequence: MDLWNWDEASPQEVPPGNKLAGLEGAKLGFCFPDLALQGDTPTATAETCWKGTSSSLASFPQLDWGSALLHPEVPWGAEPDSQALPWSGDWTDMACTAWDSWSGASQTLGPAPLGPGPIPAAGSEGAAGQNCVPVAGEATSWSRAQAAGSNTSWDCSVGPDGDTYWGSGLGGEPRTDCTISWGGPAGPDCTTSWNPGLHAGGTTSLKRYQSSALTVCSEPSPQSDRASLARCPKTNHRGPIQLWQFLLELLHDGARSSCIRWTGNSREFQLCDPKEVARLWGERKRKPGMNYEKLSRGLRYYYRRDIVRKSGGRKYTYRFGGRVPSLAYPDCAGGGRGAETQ
# In short: as §1
# ELF3 = target: T5, ELF3 (Homo sapiens, UniProt P78545 1-371); conditions: protein: recombinant; tags: N-terminal GST; dsDNA, one strand shown
# T5 sequence: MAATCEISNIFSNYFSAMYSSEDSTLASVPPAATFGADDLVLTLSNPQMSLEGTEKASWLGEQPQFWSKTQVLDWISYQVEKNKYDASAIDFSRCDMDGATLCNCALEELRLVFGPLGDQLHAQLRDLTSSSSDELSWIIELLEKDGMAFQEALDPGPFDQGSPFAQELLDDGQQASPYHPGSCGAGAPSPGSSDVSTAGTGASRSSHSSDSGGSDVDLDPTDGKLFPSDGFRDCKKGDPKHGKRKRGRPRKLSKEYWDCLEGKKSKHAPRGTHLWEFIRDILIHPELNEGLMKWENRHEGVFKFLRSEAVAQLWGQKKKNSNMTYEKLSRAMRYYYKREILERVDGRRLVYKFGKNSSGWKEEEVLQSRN
# In short: as §1
# CRX = CRX (Homo sapiens, UniProt O43186 1-299); conditions: protein: recombinant; tags: N-terminal GST; dsDNA, one strand shown
# Sequence of CRX (O43186 whole entry): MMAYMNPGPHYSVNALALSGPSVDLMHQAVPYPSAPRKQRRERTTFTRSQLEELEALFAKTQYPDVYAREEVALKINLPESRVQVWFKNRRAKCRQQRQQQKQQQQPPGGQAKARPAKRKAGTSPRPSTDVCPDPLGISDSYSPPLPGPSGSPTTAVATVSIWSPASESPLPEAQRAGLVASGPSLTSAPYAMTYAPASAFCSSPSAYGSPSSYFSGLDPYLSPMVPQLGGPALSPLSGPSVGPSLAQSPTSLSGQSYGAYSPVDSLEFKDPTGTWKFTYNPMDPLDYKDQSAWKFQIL
# In short: as §1
# ETV1 = ETV1 (Homo sapiens, UniProt P50549 1-477); conditions: protein: recombinant; tags: N-terminal GST; dsDNA, one strand shown
# Sequence of ETV1 (P50549 whole entry): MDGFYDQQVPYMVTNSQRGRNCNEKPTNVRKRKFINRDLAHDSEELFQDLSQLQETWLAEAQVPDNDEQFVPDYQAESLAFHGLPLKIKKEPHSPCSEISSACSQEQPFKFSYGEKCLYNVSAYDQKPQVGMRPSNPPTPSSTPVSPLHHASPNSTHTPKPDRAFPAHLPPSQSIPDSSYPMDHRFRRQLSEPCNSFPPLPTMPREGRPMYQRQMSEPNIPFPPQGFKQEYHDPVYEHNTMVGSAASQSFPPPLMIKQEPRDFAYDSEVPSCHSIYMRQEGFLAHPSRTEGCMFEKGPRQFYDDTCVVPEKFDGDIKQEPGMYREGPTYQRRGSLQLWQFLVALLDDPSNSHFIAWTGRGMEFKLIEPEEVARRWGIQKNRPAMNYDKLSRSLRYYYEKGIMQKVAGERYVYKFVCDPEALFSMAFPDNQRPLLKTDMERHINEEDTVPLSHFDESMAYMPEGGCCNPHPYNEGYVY
# In short: as §1
# ERF = target: T6, ERF (Homo sapiens, UniProt P50548 1-548); conditions: protein: recombinant; tags: N-terminal GST; dsDNA, one strand shown
# T6 sequence: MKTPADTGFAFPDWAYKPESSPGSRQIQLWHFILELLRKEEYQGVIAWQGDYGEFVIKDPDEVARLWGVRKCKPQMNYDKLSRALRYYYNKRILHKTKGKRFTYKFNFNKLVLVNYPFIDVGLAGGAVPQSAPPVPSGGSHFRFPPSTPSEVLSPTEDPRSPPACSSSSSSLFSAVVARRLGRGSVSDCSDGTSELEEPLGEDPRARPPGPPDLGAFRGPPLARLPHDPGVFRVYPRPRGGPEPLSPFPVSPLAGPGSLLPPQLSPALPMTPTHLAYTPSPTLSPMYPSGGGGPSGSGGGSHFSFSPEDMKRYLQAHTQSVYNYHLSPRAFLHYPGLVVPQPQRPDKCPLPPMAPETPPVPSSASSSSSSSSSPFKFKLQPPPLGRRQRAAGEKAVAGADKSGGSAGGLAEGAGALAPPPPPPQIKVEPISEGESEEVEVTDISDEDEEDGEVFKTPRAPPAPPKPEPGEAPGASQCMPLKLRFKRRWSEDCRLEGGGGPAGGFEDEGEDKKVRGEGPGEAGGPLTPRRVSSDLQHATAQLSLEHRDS
# In short: as §1
# ETV3L = target: T7, ETV3L (Homo sapiens, UniProt Q6ZN32 1-361); conditions: protein: recombinant; tags: N-terminal GST; dsDNA, one strand shown
# T7 sequence: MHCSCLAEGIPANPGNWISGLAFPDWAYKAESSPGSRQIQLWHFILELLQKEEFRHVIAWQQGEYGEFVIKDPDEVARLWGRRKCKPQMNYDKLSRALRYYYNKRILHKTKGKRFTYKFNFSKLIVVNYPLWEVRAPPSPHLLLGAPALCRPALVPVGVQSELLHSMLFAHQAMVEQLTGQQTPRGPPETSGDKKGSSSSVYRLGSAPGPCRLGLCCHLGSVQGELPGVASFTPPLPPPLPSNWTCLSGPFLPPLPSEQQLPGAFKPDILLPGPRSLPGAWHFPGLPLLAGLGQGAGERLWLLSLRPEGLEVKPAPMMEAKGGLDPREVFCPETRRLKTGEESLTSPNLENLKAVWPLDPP
# In short: as §1
# ETS2 = target: T8, ETS2 (Homo sapiens, UniProt P15036 1-469); conditions: protein: recombinant; tags: N-terminal GST; dsDNA, one strand shown
# T8 sequence: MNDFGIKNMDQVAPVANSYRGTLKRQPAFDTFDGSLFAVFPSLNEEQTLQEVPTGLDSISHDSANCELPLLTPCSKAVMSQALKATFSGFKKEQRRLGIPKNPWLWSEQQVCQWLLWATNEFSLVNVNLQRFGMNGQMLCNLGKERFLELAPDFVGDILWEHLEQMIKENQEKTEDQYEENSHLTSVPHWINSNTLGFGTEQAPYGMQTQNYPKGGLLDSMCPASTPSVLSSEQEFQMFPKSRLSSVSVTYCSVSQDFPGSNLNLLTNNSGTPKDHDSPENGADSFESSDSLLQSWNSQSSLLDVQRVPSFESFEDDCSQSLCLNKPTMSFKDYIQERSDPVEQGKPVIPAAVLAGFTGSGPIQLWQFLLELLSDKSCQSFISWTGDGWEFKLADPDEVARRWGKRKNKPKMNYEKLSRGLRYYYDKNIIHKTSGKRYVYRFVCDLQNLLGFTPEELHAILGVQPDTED
# In short: as §1
# SPDEF = target: T9, SPDEF (Homo sapiens, UniProt O95238 1-335); conditions: protein: recombinant; tags: N-terminal GST; dsDNA, one strand shown
# T9 sequence: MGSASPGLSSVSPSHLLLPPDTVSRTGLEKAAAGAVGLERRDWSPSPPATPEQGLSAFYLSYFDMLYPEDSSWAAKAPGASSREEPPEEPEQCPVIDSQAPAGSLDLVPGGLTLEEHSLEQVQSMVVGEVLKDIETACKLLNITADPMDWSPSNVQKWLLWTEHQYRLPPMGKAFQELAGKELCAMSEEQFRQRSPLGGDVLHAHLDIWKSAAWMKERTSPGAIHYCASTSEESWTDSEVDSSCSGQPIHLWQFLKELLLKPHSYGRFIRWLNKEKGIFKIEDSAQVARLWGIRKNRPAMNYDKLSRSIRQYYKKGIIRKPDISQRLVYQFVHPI
# In short: as §1
# ETV7 = target: T10, ETV7 (Homo sapiens, UniProt Q9Y603 1-341); conditions: protein: recombinant; tags: N-terminal GST; dsDNA, one strand shown
# T10 sequence: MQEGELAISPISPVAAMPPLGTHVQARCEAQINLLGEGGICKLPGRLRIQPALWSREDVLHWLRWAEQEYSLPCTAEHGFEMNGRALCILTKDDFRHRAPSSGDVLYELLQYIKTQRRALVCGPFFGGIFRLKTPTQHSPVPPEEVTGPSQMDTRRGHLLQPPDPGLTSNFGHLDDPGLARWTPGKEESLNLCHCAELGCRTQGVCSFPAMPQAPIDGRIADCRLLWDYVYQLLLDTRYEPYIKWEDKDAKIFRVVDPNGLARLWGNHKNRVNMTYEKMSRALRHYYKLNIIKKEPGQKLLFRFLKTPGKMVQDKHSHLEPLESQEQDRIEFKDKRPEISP
# In short: as §1
# ELF5 = target: T11, ELF5 (Homo sapiens, UniProt Q9UKW6-2 1-255); conditions: protein: recombinant; tags: N-terminal GST; dsDNA, one strand shown
# T11 sequence: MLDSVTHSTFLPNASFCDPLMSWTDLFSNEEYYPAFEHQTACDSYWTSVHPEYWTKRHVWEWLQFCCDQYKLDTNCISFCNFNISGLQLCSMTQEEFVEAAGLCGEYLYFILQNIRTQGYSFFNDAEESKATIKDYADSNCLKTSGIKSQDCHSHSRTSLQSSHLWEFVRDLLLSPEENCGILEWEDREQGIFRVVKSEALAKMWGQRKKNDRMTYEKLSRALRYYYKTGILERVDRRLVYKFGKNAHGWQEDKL
# In short: as §1
# ETV3 = target: T12, ETV3 (Homo sapiens, UniProt P41162-2 1-143); conditions: protein: recombinant; tags: N-terminal GST; dsDNA, one strand shown
# T12 sequence: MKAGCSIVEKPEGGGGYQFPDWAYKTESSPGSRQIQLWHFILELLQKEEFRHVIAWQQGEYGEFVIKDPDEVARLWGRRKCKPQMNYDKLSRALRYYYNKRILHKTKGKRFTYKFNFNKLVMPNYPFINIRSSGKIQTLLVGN
# In short: as §1
# ETV6 = ETV6 (Homo sapiens, UniProt P41212 1-452); conditions: protein: recombinant; tags: N-terminal GST; dsDNA, one strand shown
# Sequence of ETV6 (P41212 whole entry): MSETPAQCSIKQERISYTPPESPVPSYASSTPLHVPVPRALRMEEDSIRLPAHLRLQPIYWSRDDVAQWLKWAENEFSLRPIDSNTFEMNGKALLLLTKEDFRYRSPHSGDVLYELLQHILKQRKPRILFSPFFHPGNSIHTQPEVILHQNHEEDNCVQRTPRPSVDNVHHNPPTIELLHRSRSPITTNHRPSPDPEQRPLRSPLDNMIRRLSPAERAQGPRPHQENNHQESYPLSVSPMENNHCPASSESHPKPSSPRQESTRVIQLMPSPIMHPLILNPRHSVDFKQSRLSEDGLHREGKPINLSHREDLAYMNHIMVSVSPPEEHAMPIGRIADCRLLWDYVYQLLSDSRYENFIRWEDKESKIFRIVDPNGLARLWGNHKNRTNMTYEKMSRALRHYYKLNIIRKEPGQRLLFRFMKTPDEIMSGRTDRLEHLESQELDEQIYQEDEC
# In short: as §1
sequence,measurement,setting,value
TTTAAG,binding signal,FEV,"1.31 fold enrichment (6-mer frequency, TF over GST control)"
same,binding signal,ETV5,"1.34 fold enrichment (6-mer frequency, TF over GST control)"
same,binding signal,HSF1,"1.87 fold enrichment (6-mer frequency, TF over GST control)"
same,binding signal,SPIC,"1.47 fold enrichment (6-mer frequency, TF over GST control)"
same,binding signal,ELF4,"1.29 fold enrichment (6-mer frequency, TF over GST control)"
same,binding signal,ELK4,"1.22 fold enrichment (6-mer frequency, TF over GST control)"
same,binding signal,ETV2,"1.38 fold enrichment (6-mer frequency, TF over GST control)"
same,binding signal,ELF3,"1.28 fold enrichment (6-mer frequency, TF over GST control)"
same,binding signal,CRX,"2.81 fold enrichment (6-mer frequency, TF over GST control)"
same,binding signal,ETV1,"1.28 fold enrichment (6-mer frequency, TF over GST control)"
same,binding signal,ERF,"1.3 fold enrichment (6-mer frequency, TF over GST control)"
same,binding signal,ETV3L,"1.26 fold enrichment (6-mer frequency, TF over GST control)"
same,binding signal,ETS2,"1.36 fold enrichment (6-mer frequency, TF over GST control)"
same,binding signal,SPDEF,"1.44 fold enrichment (6-mer frequency, TF over GST control)"
same,binding signal,ETV7,"1.33 fold enrichment (6-mer frequency, TF over GST control)"
same,binding signal,ELF5,"1.32 fold enrichment (6-mer frequency, TF over GST control)"
same,binding signal,ETV3,"1.24 fold enrichment (6-mer frequency, TF over GST control)"
same,binding signal,ETV6,"1.26 fold enrichment (6-mer frequency, TF over GST control)"
